The list is not random: actives were taken first. Their share in the collection is about 2.1%.
aSyn yeast inh – qHTS of alpha-syn Inhibitors; Yeast expressing alpha-synuclein, growth rescue, BacTiter-Glo, 24 h; Potency, µM (doses to about 46.1 µM), hits mostly activators; 370,000 tested, 0.14% active; note: nearly all actives have a fitted effect of over 65% in size
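Screening used galactose-induced yeast with toxic alpha-synuclein levels, exposed to compound for 24 hr at 30 deg C. Cell growth, read with BacTiter-Glo luminescence, gave the measured signal.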
Abeta yeast res – qHTS for compounds that reverse cellular toxicity of Amyloid beta (A-beta) peptide in yeast: Primary Screen | Potency, µM (series often up to 46.1 µM), usual class: activators | yeast expressing A-beta42, growth rescue, OD600, 48 h; response scale: 0% DMSO, 100% iron-clioquinol control | 410,000 tested, 0.063% active; note: nearly all actives have a fitted effect of over 55% in size
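Growth rescue measured by 600 nm absorbance after 48 h yeast culture at 30 C with compound. Values normalized between DMSO and an equimolar ferric chloride plus clioquinol control.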
FUS yeast rescue – qHTS for Suppressors of FUS Proteinopathy: Primary screen using FUS-linked yeast assay; S. cerevisiae FUS-expressing, growth rescue, OD600, 24 h; Potency, µM (doses to about 76.6 µM), hits mostly activators; 390,000 tested, 0.24% active; AID 1347120, 2019; note: nearly all actives have a fitted effect of over 55% in size
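Yeast expressing FUS under galactose induction, OD 0.005 in 2% galactose medium; compounds in a dilution series, 24 h at 30C. Growth rescue by absorbance at 600 nm; CP55940 positive control, DMSO negative.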
TDP-43 yeast inh – qHTS of TDP-43 Inhibitors; TDP-43 expressing yeast growth rescue, BacTiter-Glo, 24 h; Potency, µM (highest dose often 46.1 µM), hits mostly activators; 410,000 tested, 1.8% active; AID 652104, 2013; note: nearly all actives have a fitted effect of over 50% in size
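Readout is BacTiter-Glo luminescence of cell growth, so inhibitors register as activators. TDP-43-expressing yeast at OD600=0.02 in galactose medium, after raffinose pregrowth to mid-log, were incubated with compound for 24 hr at 30 deg C.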
Numbers stand for hits; 0 = inactive; ? = inconclusive; - = not tested or not shown; [ ] = dose if it differs, or a comment. Calls come from the whole dose curve; as a rule, active = well fitted curve in the direction sought with a large enough effect; inconclusive = small, poorly fitted or top-dose-only effect, or another doubt; inactive = no such curve, though single readings can be large; an effect the other way counts as inactive or inconclusive.

SMILES	aSyn yeast inh	Abeta yeast res	FUS yeast rescue	TDP-43 yeast inh
COc1ccc(/C=C2\CCC(C3CCCC3)C2=O)c(OC)c1OC (configuration not stated)	?	0	0	0
CCOC(=O)c1ccccc1NC(=O)c1sc2ncn(Cc3cccc(F)c3)c(=O)c2c1C	-	0	0	0
CCC(C)Sc1ccc([C@@H]2[C@@H]3C(=O)N(CC)C(=O)[C@@H]3[C@]3(C(=O)OC)CCCCN23)cc1OC (some centres not stated)	0	0	?	35.5µM
CSc1nc(N)nc(-c2cccs2)c1C#N	0	0	0	20µM
Cc1ccc2[nH]c(-c3cccc(F)c3)cc(=O)c2c1	0	0	0	0
O=C(NC1CCSc2ccccc21)c1cc([N+](=O)[O-])ccc1N1CCOCC1 (configuration not stated)	0	0	0	35.5µM
COc1cccc(-c2noc(-c3cccnc3)n2)c1	0	0	0	0
CC1(Cc2cccc(C#N)c2)C(=O)Nc2c(Cl)cccc21 (configuration not stated)	17.8µM	0	0	?
CN(C)CCOC1c2ccccc2C=Cc2ccccc21	?	0	0	?
Cc1ccc(-c2cnc(-c3ccncc3)o2)cc1	0	0	0	15.8µM
CC(C)Cc1ccc(C(=O)NCc2ccc3c(c2)OCO3)o1	0	0	0	14.1µM
c1nc(N2CCC3(CC2)OCCO3)c2c3c(sc2n1)CCCC3	0	0	0	22.4µM
COc1ccccc1C1=Nn2c(nc3sc(C(=O)Nc4ccccc4Cl)c(C)c3c2=O)SC1	-	0	0	0
CCOc1ccc(/C=C/C(=O)Oc2ccccc2)cc1	0	0	0	?
CCc1cc2cc3c(cc2nc1SCC(=O)N1CCN(C(=O)c2ccco2)CC1)OCO3	0	0	0	0
Cc1ccc(-c2cn3c(n2)sc2cc(C(=O)NC4CCCCCC4)ccc23)cc1	-	0	0	0
O=C1N[C@@H](Cc2c[nH]c3ccccc23)COC(=O)[C@H](Cc2ccc(F)cc2)C/C=C\C[C@@H]1CC(=O)N(CCO)Cc1ccccc1	0	0	28.2µM	0
Cc1ccccc1-c1cc2nc(NCc3ccncc3)n(C)c(=O)c2s1	0	0	0	0
COc1ccc(NC(=O)CNC(c2ccccc2)c2ccccc2)cc1Cl	0	0	0	0
COc1ccccc1N1CCN(C(=O)c2oc3cc(C)c(C)cc3c2C)CC1	0	0	0	0
Cn1cc(-c2cc3n(n2)CCC(=O)N3CCCC(=O)Nc2ccccc2Cl)c2ccccc21	-	0	?	0
Cc1ccc(C)n1C(CC(=O)O)c1ccc(C#N)cc1 (configuration not stated)	0	0	32µM	0
CCSc1nc(-c2ccc(OC)cc2)ccc1C#N	0	0	0	15.8µM
S=C(N/N=C/c1ccc2ncccc2c1)Nc1ccccc1	0	?	0	13µM
CCc1ccc(-n2c(=O)c3sc4ccccc4c3n(CC(=O)NCc3ccccc3)c2=O)cc1	-	0	0	0
SMILES	aSyn yeast inh	Abeta yeast res	FUS yeast rescue	TDP-43 yeast inh
Cn1ccc2c(-c3ccc(C(=O)O)cc3)cc3c(c21)C1CCC3O1 (configuration not stated)	0	0	0	22µM
COc1ccccc1N1CCN(c2ccc(=O)n(CC(=O)NCc3ccc(F)cc3)n2)CC1	-	0	?	0
COc1ccccc1NC(=O)CSc1nnc2c3ccccc3n(C(C)C)c2n1	-	0	0	?
Cc1nc2c(Br)c(C)nn2c2c1CCC2	0	0	0	11µM
Cc1nn(CC(=O)Nc2ccc3c(c2)OCCO3)c(C)c1[N+](=O)[O-]	0	0	0	6.31µM
COc1cccc(CN2c3ccc(Br)cc3C(=O)CS2(=O)=O)c1	0	0	?	16µM
Cc1ccc(-n2ncc(C(=O)NCCCN3CCc4ccccc4C3)c2C2CCN(C(=O)OC(C)(C)C)CC2)c(C)c1	-	0	?	0
COc1ccc(/C=N/NC(=O)c2cc(C)oc2C)cc1OCc1ccccc1	0	0	0	0
O=C(N[C@H]1C/C=C\C[C@H](CC(=O)N(CCO)Cc2ccccc2)C(=O)N[C@H](Cc2c[nH]c3ccccc23)COC1=O)OCC1c2ccccc2-c2ccccc21	0	0	22.4µM	0
CCCC1CCC2(CC1)CCC2OC(=S)Nc1ccc(Br)cc1 (configuration not stated)	-	-	0	-
CCCOc1ccccc1C(=O)Nc1nc2c(s1)CCCC2	-	0	0	0
CCC(=O)N1CCc2cc(Br)cc(S(=O)(=O)N3CCCC(C(=O)Nc4ccc(C)c(F)c4)C3)c21 (configuration not stated)	-	0	0	0
O=C(COc1ccccc1)N(Cc1cccnc1)c1nc2c(F)cccc2s1	-	0	0	18µM
CC(=O)O[C@H]1CC[C@@]2(C)C(CCC3C2CC[C@]2(C)OC(=O)CCC32)C1 (some centres not stated)	0	0	0	35µM
O=C(COc1ccc(-c2ccccc2)cc1)Nc1cccnc1	0	0	0	22µM
O=C(NC1CCCCN(Cc2cccc(C(F)(F)F)c2)C1=O)c1ccc(COc2ccccc2)cc1 (configuration not stated)	-	-	0	-
O=C(Nc1ccno1)Nc1ccc(Cl)cc1Cl	0	0	0	14.1µM
CN(C)c1ccc(/C=C/c2ccnc3ccc(N)cc23)cc1	0	-	-	-
Cc1ccc2nc(NC(=O)CSc3nccn3Cc3ccc(F)cc3)sc2c1	?	?	0	22.4µM
Cc1ccc([C@@H]2CC=C(C(=O)O)[C@H](c3ccc(Br)cc3)N2S(=O)(=O)c2ccccc2C)cc1	0	0	0	0
O=C(c1cc(=O)c2ccccc2o1)N1CCN(c2cccc(Cl)c2)CC1	0	0	0	?
CCC(CC)c1nnc(NC(=O)c2c(C)nn(Cc3ccccc3Cl)c2C)s1	0	0	8.91µM	?
COc1cccc2c1C(=N)c1c(O)c3c(c(O)c1C2=O)CC(O)(C(C)=O)CC3OC1CC(N)C(O)C(C)O1 (configuration not stated)	0	0	-	0
CCc1ccc(C(=O)c2cn(CC(=O)Nc3ccc(F)c(F)c3)c3cc(OC)c(OC)cc3c2=O)cc1	-	0	?	0
O=C(Nc1nc(OCCN2CCCC2=O)cnc1/C=C\c1ccccc1)c1cc2ccccc2s1	?	0	40µM	0
COC(=O)[C@]12CCCCC=C1N(CCc1ccc(OC)c(OC)c1)C(=O)[C@H](CC(=O)NCC13CC4CC(CC(C4)C1)C3)C2	0	0	8.9µM	0
